Laboratory results taken from PubChem BioAssay AID425 (Sanford-Burnham Center for Chemical Genomics, 2006).
Several values for one entry are separate records, joined by “and”; a condition that tells them apart may be missing. Identical values can stand only once. Screen size: about 110,000 compounds; about 190 (0.17%) were called active. Only a selection was taken, and actives are over-represented in it overall. Potency and affinity values are given separately. A number with no mark means an inactive call. No stated cut-off is given here; in the data, active means inhibition above about 50%; inactive means the rest.

Target: Dual specificity protein phosphatase 6 (Rattus norvegicus) (UniProt Q64346)
Sequence (Q64346 whole entry, looked up): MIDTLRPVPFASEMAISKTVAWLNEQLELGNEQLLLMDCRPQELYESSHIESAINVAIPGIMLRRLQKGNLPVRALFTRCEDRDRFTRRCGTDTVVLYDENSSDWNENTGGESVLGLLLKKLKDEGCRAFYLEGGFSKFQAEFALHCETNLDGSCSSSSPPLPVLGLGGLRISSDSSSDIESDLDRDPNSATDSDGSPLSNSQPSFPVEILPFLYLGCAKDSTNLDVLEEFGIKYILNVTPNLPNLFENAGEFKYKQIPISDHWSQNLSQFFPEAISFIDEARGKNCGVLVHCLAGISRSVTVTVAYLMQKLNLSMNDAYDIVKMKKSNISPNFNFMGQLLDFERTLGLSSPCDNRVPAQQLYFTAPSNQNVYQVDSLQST
Assay: inhibition of rat DUSP6 enzyme activity – biochemical, in vitro, primary screen (AID 425);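 further: plate controls were vehicle for no effect and reference inhibitor for full effect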
Conditions: recombinant MKP-3 phosphatase activity, fluorescence; at 20 µM; hits give high values

Compound	inhibition
CC(=O)Nc1ccc(C(=O)NCc2ccccn2)cc1	1.3%
Oc1c(Br)cc(Cl)cc1C=Nc1cccc2nsnc12	42.7%
Cc1ccc(C(=O)O)cc1-n1c(C)ccc1C	59% (active)
Cc1ccc(/C(O)=C(\C#N)c2nc3ccccc3[nH]2)cc1	5.3%
Oc1oc(-c2ccccc2)nc1C=Nc1ccc(Cl)c2cccnc12	3.9%
Cc1nn(-c2ccccc2)c(C)c1Sc1ccc(Cl)cc1	74.7% (active)
O=C1NC(=O)/C(=C\c2cc3c(cc2Br)OCO3)S1	1.1%
CCN1C(=O)NC(c2cccnc2)C(C(=O)OC)=C1C (stereo not given)	-5.5%
O=C(O)CCCCCN1C(=O)C(=O)/C(=C(/O)c2ccccc2)C1c1ccc(F)cc1 (stereo not given)	0.8%
COc1ccc(S(=O)(=O)Nc2ccc(C)c(Cl)c2)cc1OC	3.1%
COc1ccccc1/C=C/C=N/NC(=O)CSc1nc2ccccc2n1C	1.8%
O=c1c2ccc(Br)c3cccc(c32)c2nc3ccc4c5c(ccc(c35)n12)CC4	0.3%
Cc1nc(=O)c(-c2ccccc2)c(C)n1-c1ccc(C(=O)O)c(O)c1	3.2%
COn1c(C)c(C(C)=O)c2c3nonc3ccc21	-7.8%
CCOc1cc(-c2noc(CCC(=O)Nc3cccnc3)n2)ccc1OC	-11.2%
Cc1ccc2[nH]c(C)c(CC(=O)N/N=C/c3cccnc3)c2c1	-2%
O=C(O)c1ccccc1-c1ccccc1/C=N/O	-1.8%
CCOC(=O)c1ccc(NC(=O)COc2ccc(Cl)cc2C)cc1	2.5%
O=C(O)C1Nc2ccc3ccccc3c2C2C=CCC12 (stereo not given)	91.5% (active)
CC1(C)OC(=O)C(=Cc2ccc(I)o2)C(=O)O1	101% (active)
CCOC(=O)Cn1nc(-c2ccccc2)nc1-c1ccccc1	-8%
O=C(CSc1ccc(C(=O)O)cc1)Nc1ccccc1	0.1%
CC(NC(=O)C(=O)NCC1CCNCC1)c1ccccc1 (stereo not given)	2.1%
O=c1c2c3c(sc2n2c(=S)[nH]nc2n1-c1ccccc1)CCCCC3	1.2%

Compound	inhibition
Cc1ccc2c(c1)c1nc3ccccc3nc1n2CCN1CCOCC1	1.9%
O=C(O)c1cccc(N2C(=O)CCC2=O)c1	-5.5%
CCn1c(=O)cc(SCC(=O)Nc2ccc3c(c2)OCCO3)c2ccccc21	2.8%
CCOC(=O)c1ccc(N2C(=O)C(O)=C(C(C)=O)C2c2ccccn2)cc1 (stereo not given)	-5.9%
O=C(NCCN1CCOCC1)c1cnn2c(C(F)(F)F)cc(-c3ccc(Br)cc3)nc12	-0.4%
O=C1NN(c2ccccc2)C(=O)/C1=C/c1ccc(-c2ccc(F)cc2)o1	-3.3%
O=C1C=CC(=O)c2c1c(-c1ccccc1)nn2-c1ccccc1	63.4% (active)
O=C1C(=O)c2ccccc2C(O)=C1c1ccc([N+](=O)[O-])cc1	-1.5%
CCOC(=O)c1sc2ncn(C(C)C(=O)OCC)c(=O)c2c1C (stereo not given)	0.5%
COc1ccccc1CNC(=O)C(NC(=O)C1CCCCC1)C(C)C (stereo not given)	-3.5%
O=C(CN1C(=O)S/C(=C/c2ccccc2F)C1=O)Nc1ccccc1C(=O)O	6.5%
COCCOC(=O)C1=C(C)NC(=O)CC1c1cccc(Cl)c1 (stereo not given)	3.6%
Cc1ccc(OCC(=O)N(Cc2ccc(N(C)C)cc2)C2CCS(=O)(=O)C2)cc1 (stereo not given)	-8.2%
Cc1ccc(C(=O)O)cc1N1C(=O)c2ccccc2C1=O	-1.1%
Cn1c(CCNC(=O)c2ccccc2F)nnc1SCc1nc2ccccc2c(=O)[nH]1	-5.4%
O=C(CCCn1c(=O)c2sccc2n(Cc2ccc(F)cc2)c1=O)NCc1ccco1	-8.3%
O=C(c1cn(-c2ccccc2)nc1-c1ccc(F)cc1)N1CCOCC1	-13.6%
O=C1c2ccccc2-c2onc3c(Cl)cc(Sc4ccccc4)c1c23	3.9%
CCSc1nnc(Cn2c(=O)sc3ccccc32)n1C	0.4%
CCOC(=O)C1=C(O)CCn2c1nc1ccccc12	-0.7% and -13.2%
CCOC(=O)c1sc2ncn(C(C)C(=O)OC)c(=O)c2c1C (stereo not given)	-14.1%
O=C(Nc1cccc2c1CCCC2)c1ccc(Br)cc1	2.6%
Cc1cccc(N2C(=O)/C(=C/c3ccccc3[N+](=O)[O-])SC2=S)c1	120% (active)
CCN1CCN(CCCNC(=O)Cn2cc3c(n2)CCCC3)CC1	-12%

Compound	inhibition
CC1=C(C(=O)Nc2ccccc2)C(c2cccc(I)c2)NC(=S)N1 (stereo not given)	4.4%
COc1ccc2c(c1)C1C=CCC1C(C(=O)O)N2 (stereo not given)	23.5%
COc1cc2c(=O)n(Cc3ccccc3)c(=O)n(CC(=O)C(C)(C)C)c2cc1OC	4%
COc1cccc(/C=N/n2c(SC)nnc2-c2ccccc2)c1O	-6.8%
Cc1cc(N2C(=O)NC(=O)/C(=C\c3ccc(N(C)C)o3)C2=O)ccc1Br	2.1%
O=C(O)C1Nc2ccc([N+](=O)[O-])cc2C2C=CCC12 (stereo not given)	63.7% (active)
O=C1N/C(=N\N=C\c2cccc([N+](=O)[O-])c2)SC1Cc1cccc(Cl)c1Cl (stereo not given)	-3%
CCOC(=O)C1(C)C=C(Nc2ccc(S(=O)(=O)Nc3nccs3)cc2)C(=O)N1c1ccccc1 (stereo not given)	2.7%
O=C(O)C1C2C=CC(O2)C1C(=O)Nc1ccccc1C(F)(F)F (stereo not given)	4.5%
COc1ccc(/C=N/NC(=O)CCn2c3ccccc3c3ccccc32)cc1	0.1%
O=C(O)c1ccc(CN2CCOCC2)cc1	1.1%
Cc1ccc(/C=C2\NC(=O)c3ccccc3C2=O)cc1	21%
CCOc1ccc(-c2cc(OCC)c3c(C)oc(C)c3c(=[O+]CC)c2)cc1	3.9%
O=C(/C=C/c1ccc2c(c1)OCO2)NC1CC2CCC1C2 (stereo not given)	3.3%
O=C1CC(Nc2ccccc2)C(=O)N1Cc1ccccc1 (stereo not given)	1.4%
CCN(CC)C(=O)CSc1nc2cccnc2n1-c1ccccc1OC	-6.6%
O=C1C2=C(C(c3ccccc3)=NCCN2)C(c2ccc(O)cc2)N1c1ccccc1 (stereo not given)	0.2%
O=C1NC(=S)N(c2ccccc2F)C(=O)/C1=C/c1ccc(I)o1	91.2% (active)
O=C1CC(c2ccccc2)CC2=C1C(c1cccnc1)Nc1ccc(C(=O)c3ccccc3)cc1N2 (stereo not given)	8.5%
O=C1C(=Cc2ccc(I)o2)C(=O)c2ccccc21	15.6%
COc1ccc(-c2cc(C(=O)N/N=C(\C)c3ccc([N+](=O)[O-])cc3)[nH]n2)cc1	4%
Cc1cc2n(n1)SC(Nc1ccccc1)N2 (stereo not given)	61.5% (active)
CC(C)=C1C2CCC1C(C(=O)NCCC1=CCCCC1)C2C(=O)O (stereo not given)	1.3%
Oc1ccc(/C=N/N=C/c2ccc(O)c(O)c2)cc1O	1.8%

Compound	inhibition
COc1ccc(/C=C2/SC(=O)N(CC(=O)Nc3ccc(F)c(Cl)c3)C2=O)cc1OC	1.4%
COc1ccc(/C=C2/NC(=O)/C(=C/c3ccc(OC)cc3)C2=O)cc1	4.5%
COc1cc(/C=C2\SC(=Nc3ccc(C)c(Cl)c3)NC2=O)ccc1O	3.3%
CCOc1ccccc1C=Nc1cc(Cl)cc(Cl)c1	-0.8%
CCOc1cc(C(=O)Nc2ccc(Br)cc2F)cc(OCC)c1OCC	5.8%
O=C(Nc1cccc(-c2nc3ccccc3[nH]2)c1)c1ccco1	3.5%
Cc1ccc(-c2ccccc2)n1-c1ccccc1C(=O)O	5%
CCOc1ccc(-n2c(SCC(N)=O)nc3c([nH]c4ccccc43)c2=O)cc1	-3.1%
O=C(Nc1ccc(Cl)c(-c2nc3ccccc3[nH]2)c1)c1cc2ccccc2o1	5%
CCCc1nc(SCC(=O)c2ccc(OC)cc2)c2c(=O)n(C)c(=O)n(C)c2n1	-2.4%
C=CCN1C(=O)/C(=C\c2cc3c(cc2[N+](=O)[O-])OCO3)SC1=S	124% (active)
O=c1c2ccc(Br)c3cccc(c32)c2nc3cccc4cccc(c43)n12	2.3%
CCSc1nc(-c2cccs2)nc2c1c(=O)n(C)c(=O)n2C	-4.4%
CC(Cc1ccccc1)N=Cc1c(O)[nH]c2ccccc12 (stereo not given)	3.3%
O=C(Nc1ccc(C(=O)N2CCOCC2)cc1)Nc1cccc2ccccc12	2%
CCn1nc(NC(=O)c2ccncc2)c2cc3cc(C)ccc3nc21	-13.2%
COc1ccc(/C=C2/SC(=O)N(CC(=O)Nc3ccc(C)c(C)c3)C2=O)cc1OC	3.6%
O=[N+]([O-])c1ccc(C2Nc3c(cccc3[N+](=O)[O-])C3C=CCC32)cc1 (stereo not given)	5.4%
Cn1c(/C=C/c2cccnc2)nc2ccccc2c1=O	-2.3%
CC(=O)Nc1ccc(NC2=C(Cl)C(=O)c3ccccc3C2=O)cc1	3.8%
CC1(C)CC(=O)C2=C(C1)OC1=C(C(=O)CC(C)(C)C1)C2c1ccc(-c2nnc(N)s2)cc1	5.6%
CC(C)(C)c1cc(Br)ccc1OCC(=O)Nc1ccc2c(c1)OCCO2	6.4%
Cc1ccc(-c2[nH]n3c(=O)cc(-c4ccc([N+](=O)[O-])cc4)nc3c2C)cc1	-3.9%
